Bioassay records (PubChem BioAssay)
This is a sample that favours compounds with a hit; in the whole collection about 3.4% have one here.
PAFAH1B3 FP inh = inhibitors of human PAFAH1B3; 340,000 compounds, 0.28% hits; AID 492972; inhibition, % at 3.39 µM; Q15102; recombinant PAFAH1B3, FP-rhodamine probe, fluorescence polarization;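 active = inhibition above the screen-wide average of all tested compounds plus 3 SD, cut at about 25% in these data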
Target sequence (Q15102 whole entry, looked up): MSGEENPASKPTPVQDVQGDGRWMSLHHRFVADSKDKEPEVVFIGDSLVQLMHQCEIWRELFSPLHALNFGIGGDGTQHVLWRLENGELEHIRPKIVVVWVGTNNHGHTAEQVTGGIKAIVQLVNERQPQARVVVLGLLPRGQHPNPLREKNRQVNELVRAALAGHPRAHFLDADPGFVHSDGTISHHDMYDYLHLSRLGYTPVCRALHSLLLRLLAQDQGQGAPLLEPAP
PP1 inh = blocks human PP1-alpha phosphatase, a PP5 counter-screen | P62136 | purified PP1alpha, OMFP fluorescence | inhibition, % at 6.7 µM | 320,000 compounds, 0.9% hits;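 active = inhibition above the mean inhibition of all tested compounds plus 3 SD, computed separately for each screening campaign, cut at about 15% in these data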
PP5 inh = PP5 (human) phosphatase inhibition; purified PP5c, OMFP substrate fluorescence; P53041; 320,000 compounds, 0.18% hits; AID 1987; inhibition, % at 6.7 µM;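 active = inhibition above the campaign's mean inhibition across all tested compounds plus 3 SD, cut at about 9.5% in these data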
PAFAH2 FP inh = inhibitors of human PAFAH2 | recombinant PAFAH2, FP-rhodamine activity probe, fluorescence polarization | 340,000 compounds, 0.99% hits | Q99487 | inhibition, % at 3.39 µM;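 active = inhibition above the mean over all tested compounds plus 3 SD, cut at about 30% in these data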;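 also: inhibitors block probe labeling of enzyme so polarization drops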
PAFAH1B2 FP inh = PAFAH1B2 (human) inhibition; 340,000 compounds, 1.2% hits; inhibition, % at 3.39 µM; AID 492953; recombinant PAFAH1B2, FP-rhodamine activity probe, fluorescence polarization;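 active = inhibition above the mean of all tested compounds plus 3 SD, cut at about 24% in these data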
Target sequence (P68402 whole entry, looked up): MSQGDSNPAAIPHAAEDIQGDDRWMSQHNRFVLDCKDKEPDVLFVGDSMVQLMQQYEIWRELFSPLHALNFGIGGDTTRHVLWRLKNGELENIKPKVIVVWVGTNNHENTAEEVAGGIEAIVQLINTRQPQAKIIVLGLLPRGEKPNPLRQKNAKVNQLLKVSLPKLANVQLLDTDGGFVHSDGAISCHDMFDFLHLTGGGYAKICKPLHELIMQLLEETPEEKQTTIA
pPAFAH FP inh = inhibitors of human plasma PAF acetylhydrolase (pPAFAH). Q13093. recombinant pPAFAH, FP-rhodamine probe fluorescence polarization. inhibition, % at 3.39 µM. 330,000 compounds, 1.5% hits;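 active = inhibition above the mean inhibition across the screen plus 3 SD, cut at about 25% in these data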;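 also: inhibitors block binding of the rhodamine activity-based probe so polarization drops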
Numbers stand for hits; i = inactive; nt = no result shown.

SMILES | PAFAH1B3 FP inh | PP1 inh | PP5 inh | PAFAH2 FP inh | PAFAH1B2 FP inh | pPAFAH FP inh
Cc1ccc(C2C(C#N)=C(N)Oc3n[nH]c(C)c32)cc1 (configuration not stated) | i | i | i | i | i | i
Nn1c(SCC(=O)Nc2ccc(OC(F)F)cc2)nnc(Cc2ccccc2)c1=O | i | i | i | i | i | i
C=CCn1c(=O)n(CCOC)c(=O)c2sc3ccccc3c21 | i | i | i | i | i | 28
CC(=O)Nc1nonc1NC(C)=O | i | i | i | i | i | i
O=[N+]([O-])c1ccc(NN=Cc2ccccc2)nc1 | i | nt | nt | i | i | nt
NC(=O)CSc1nc2scc(-c3ccco3)c2c(=O)n1-c1ccccc1 | i | i | i | i | i | 28
COc1ccc(CN(C)CC(=O)Nc2ccccc2C(=O)NC2CC2)cc1 | i | i | i | i | i | i
CN(CC(=O)NCCc1ccccc1)S(=O)(=O)c1ccc(Br)s1 | i | i | i | i | i | i
Cc1cc(C)c2nc(NNC(=O)c3cc(=O)c4ccccc4o3)sc2c1 | i | i | i | i | i | 26
COc1cccc(NC(=O)/C=C/c2ccco2)c1 | i | i | i | i | i | i
COc1ccc2c(/C=N/Nc3ccc(C(=O)O)cc3)c[nH]c2c1 | i | i | i | i | i | 28
COc1cccc(-c2nnc(NC(C)=O)o2)c1 | i | i | i | i | i | i
Cc1ccc(C)c(OCC(=O)Nc2nonc2NC(=O)COc2cc(C)ccc2C)c1 | i | 17 | i | i | i | i
CC(C)=CCc1cc(-c2oc3cc(O)cc(O)c3c(=O)c2O)ccc1O | 26 | i | i | i | i | 34
O=c1cc(O)c2sc3nc(-c4cccnc4)cc(C(F)(F)F)c3c2[nH]1 | i | 18 | i | i | i | i
O=C(COC(=O)CCc1ccccc1)Nc1cc([N+](=O)[O-])ccc1F | i | i | i | i | i | i
Cc1ccc(S(=O)(=O)NNC(=O)C2CCCCC2)cc1 | i | i | i | i | i | i
Cc1ccc(CSc2nc3c(c(=O)[nH]2)CCC3)cc1 | i | i | i | i | 24.8 | i
O=C(COC(=O)c1ccccc1SCC(=O)N1CCCC1)NC1CCS(=O)(=O)C1 (configuration not stated) | i | i | i | i | i | i
CC(=O)c1ccc(NC(=O)c2cc(Cl)sc2Cl)cc1 | i | i | i | i | i | i
Cc1ccccc1NCC(=O)N/N=C/c1c(C)c(C(=O)c2ccc(Cl)cc2)n2ccccc12 | i | i | i | i | i | i
COc1ccc(C2C/C(=N\O)C(C)(C)O2)cc1 (configuration not stated) | i | 17 | i | i | i | i
CNC(=O)CSc1nc2cc(S(=O)(=O)Nc3ccc(OC)cc3)ccc2o1 | i | i | i | i | i | 27
N=c1n(Cc2ccccc2)c2ccccc2n1CC(O)c1ccco1 (configuration not stated) | 28 | i | i | 46 | 38 | i
COc1ccc2c(c1)c(/C=N/Nc1ccc(C(=O)O)cc1)c(C)n2C | i | i | i | i | i | 25
SMILES | PAFAH1B3 FP inh | PP1 inh | PP5 inh | PAFAH2 FP inh | PAFAH1B2 FP inh | pPAFAH FP inh
N#Cc1c(N2CCN(C(=O)c3ccccc3)CC2)nc(-c2ccccc2)c2c1CCCC2 | i | 16 | i | i | i | i
CCOC(=O)c1c(NC(=O)CSc2nnc(CNc3ccc(OC)cc3)n2C)sc(C)c1C | i | i | i | i | 26 | i
C[C@@H]1COC(=O)[C@H](Cc2ccc(F)cc2)C/C=C\C[C@@H](CC(=O)N[C@H](CO)Cc2ccccc2)C(=O)N1 | i | nt | nt | i | 27 | i
O=C(NC(=S)NNC(=O)c1ccccc1O)c1cccnc1 | 26 | i | i | 60 | i | i
CCSc1nnc(NC(=O)c2ccccn2)s1 | i | i | i | i | i | i
Nc1c(/C=C2/C=CC(=O)C(O)=C2)c(=O)nc2sc(CC(=O)N3CCOCC3)nn12 | i | nt | nt | i | 26 | nt
COc1ccc(-c2c3c(=O)n(C)c(=O)n(C)c3cn2C2CCCCC2)cc1 | i | i | i | i | i | 25
COc1cccc(CN(C)C(=O)c2cc(S(=O)(=O)NC3CCCCC3)ccc2C)c1 | i | nt | nt | i | i | 34
Cc1cc(F)ccc1S(=O)(=O)N1CCCOC1CNC(=O)C(=O)NCCc1ccccc1 (configuration not stated) | i | i | i | i | 27 | i
O=C(Oc1ccc(Cl)cc1)N1CCOCC1 | i | i | i | i | i | i
CC(C)(C)c1ccc(C(=O)N2CCCN(C(=O)c3ccc(C(C)(C)C)cc3)CC2)cc1 | i | i | i | i | i | i
Cc1c(NC(=O)COC(=O)C23CC4CC(CC(Br)(C4)C2)C3)c(=O)n(-c2ccccc2)n1C | i | i | i | i | 26 | i
O=C(O)CCN1C(=O)C2C3CC(C2C1=O)C1C(c2ccccc2)c2sc(=O)[nH]c2SC31 (configuration not stated) | i | i | i | i | 84 | i
O=[N+]([O-])c1cc(-c2cnc3ccccc3n2)ccc1Oc1ccc(F)cc1 | i | i | i | i | 58 | i
COc1ccc(C2c3sc(=O)[nH]c3SC3C4CCC(C4)C23)cc1 (configuration not stated) | i | i | i | i | i | i
O=C(CSc1nc2ccccc2s1)NCc1cc([N+](=O)[O-])ccc1O | i | i | i | i | 29 | i
O=C(/C=C/c1ccco1)Nc1nc(-c2ccccc2)cs1 | i | i | i | i | i | i
NNC(=O)c1cc(S(=O)(=O)N2CCOCC2)c[nH]1 | i | i | i | i | i | i
O=C(CSc1nnc(CNC(=O)c2cccs2)o1)Nc1ccccc1C(F)(F)F | i | i | i | i | i | i
Cc1ccc(S(=O)(=O)N2CCCCC2CCNC(=O)C(=O)NCC2CCCO2)cc1 (configuration not stated) | i | 17 | i | i | i | i
O=C(CSc1ccc(Cl)cc1)Nc1ccc(-c2nc3ccccc3[nH]2)cc1 | i | i | i | i | i | i
CC12CCC(=O)N1C(C(=O)Nc1cccc(F)c1)CS2 (configuration not stated) | i | i | i | i | i | i
CN(CC(=O)Nc1ccc(Cl)c(Cl)c1)C1CCCCC1 | i | nt | nt | i | i | nt
CCCCCCCCn1ccc(=N)cc1 | i | i | i | i | i | i
